# Assay results published in article PMC11006913.
# Residue numbers refer to the chain shown, from its start.
# Columns and labels:
# Test in all cases: PBM; 200 nM protein, PBS
# Conditions in all cases: dsDNA, one strand shown
# [1] = target: HOXB9 (Homo sapiens, UniProt P17482 171-250, T197M)
# [2] = target: HOXA4 (Homo sapiens, UniProt Q00056 201-287, W262R)
# [3] = target: HOXC9 (Homo sapiens, UniProt P31274 178-260, K195R)
# [4] = target: T1, VENTX (Homo sapiens, UniProt O95231 78-163)
# T1 sequence: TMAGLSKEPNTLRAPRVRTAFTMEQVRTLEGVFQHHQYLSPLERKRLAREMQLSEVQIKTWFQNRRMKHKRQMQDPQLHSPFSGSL
# [5] = target: HOXA7 (Homo sapiens, UniProt P31268 116-202)
# [6] = target: HOXC10 (Homo sapiens, UniProt Q9NYD6 254-340)
# [7] = target: T2, PAX4 (Homo sapiens, UniProt O43316 9-242)
# T2 sequence: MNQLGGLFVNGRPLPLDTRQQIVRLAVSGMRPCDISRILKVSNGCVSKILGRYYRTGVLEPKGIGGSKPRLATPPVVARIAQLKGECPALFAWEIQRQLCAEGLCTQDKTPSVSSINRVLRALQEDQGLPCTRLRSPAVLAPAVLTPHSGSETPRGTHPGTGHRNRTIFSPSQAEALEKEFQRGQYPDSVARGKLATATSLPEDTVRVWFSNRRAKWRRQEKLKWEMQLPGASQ
# [8] = target: HOXB9 (Homo sapiens, UniProt P17482 171-250)
# [9] = target: HOXC9 (Homo sapiens, UniProt P31274 178-260)
# [10] = target: HOXC9 (Homo sapiens, UniProt P31274 178-260, R193K)
# [11] = target: HOXA4 (Homo sapiens, UniProt Q00056 201-287)
# [12] = target: HOXC10 (Homo sapiens, UniProt Q9NYD6 254-340, K271E)
# [13] = target: VAX1 (Homo sapiens, UniProt Q5SQQ9 86-172)
# [14] = target: HOXB9 (Homo sapiens, UniProt P17482 171-250, R186Q)
# [15] = target: HOXC9 (Homo sapiens, UniProt P31274 178-260, R222W)
# [16] = target: T3, PAX4 (Homo sapiens, UniProt O43316 9-242, R227W)
# T3 sequence: T2 sequence with R219W
# [17] = target: HOXA2 (Homo sapiens, UniProt O43364 129-215, Y150S)
# [18] = target: HOXA7 (Homo sapiens, UniProt P31268 116-202, W177C)
# [19] = target: HOXA2 (Homo sapiens, UniProt O43364 129-215)
# [20] = target: HOXB6 (Homo sapiens, UniProt P17509 132-218)
# Sequence of HOXB6 (P17509 132-218): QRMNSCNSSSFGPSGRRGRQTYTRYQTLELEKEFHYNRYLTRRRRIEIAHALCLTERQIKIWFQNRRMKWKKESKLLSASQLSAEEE
# Sequence of HOXB9 (Homo sapiens, UniProt P17482 171-250, R186Q) (P17482 171-250 R186Q): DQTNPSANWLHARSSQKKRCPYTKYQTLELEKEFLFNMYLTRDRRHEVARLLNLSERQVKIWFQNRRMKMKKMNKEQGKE
# Sequence of VAX1 (Q5SQQ9 86-172): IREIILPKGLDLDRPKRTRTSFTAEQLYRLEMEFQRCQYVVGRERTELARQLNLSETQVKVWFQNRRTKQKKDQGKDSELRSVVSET
# Sequence of HOXA7 (Homo sapiens, UniProt P31268 116-202, W177C) (P31268 116-202 W177C): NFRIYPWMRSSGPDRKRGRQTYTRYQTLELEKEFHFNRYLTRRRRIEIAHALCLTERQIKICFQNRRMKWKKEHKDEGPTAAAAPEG
# Sequence of HOXA2 (Homo sapiens, UniProt O43364 129-215) (O43364 129-215): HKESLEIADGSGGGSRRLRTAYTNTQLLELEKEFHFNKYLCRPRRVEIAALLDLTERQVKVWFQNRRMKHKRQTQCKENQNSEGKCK
# Sequence of HOXC9 (Homo sapiens, UniProt P31274 178-260, K195R) (P31274 178-260 K195R): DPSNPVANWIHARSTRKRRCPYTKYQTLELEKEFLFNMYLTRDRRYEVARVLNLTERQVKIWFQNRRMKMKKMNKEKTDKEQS
# Sequence of HOXC10 (Homo sapiens, UniProt Q9NYD6 254-340, K271E) (Q9NYD6 254-340 K271E): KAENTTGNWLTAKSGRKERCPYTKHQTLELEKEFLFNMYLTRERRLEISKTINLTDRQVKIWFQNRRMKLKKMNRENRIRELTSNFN
# Sequence of HOXB9 (Homo sapiens, UniProt P17482 171-250) (P17482 171-250): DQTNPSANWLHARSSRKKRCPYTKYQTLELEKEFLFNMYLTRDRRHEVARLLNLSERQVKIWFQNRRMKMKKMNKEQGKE
# Sequence of HOXA4 (Homo sapiens, UniProt Q00056 201-287) (Q00056 201-287): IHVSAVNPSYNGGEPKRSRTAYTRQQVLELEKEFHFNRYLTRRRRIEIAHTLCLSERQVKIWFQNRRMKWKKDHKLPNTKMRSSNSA
# Sequence of HOXC9 (Homo sapiens, UniProt P31274 178-260, R193K) (P31274 178-260 R193K): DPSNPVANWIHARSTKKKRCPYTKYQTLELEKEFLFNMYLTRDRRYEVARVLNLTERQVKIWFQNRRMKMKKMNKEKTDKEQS
# Sequence of HOXC10 (Homo sapiens, UniProt Q9NYD6 254-340) (Q9NYD6 254-340): as the sequence (Q9NYD6 254-340 K271E) above, with E18K counted along it
# Sequence of HOXC9 (Homo sapiens, UniProt P31274 178-260, R222W) (P31274 178-260 R222W): as the sequence (P31274 178-260 R193K) above, with K16R, R45W counted along it
# Sequence of HOXA2 (Homo sapiens, UniProt O43364 129-215, Y150S) (O43364 129-215 Y150S): as the sequence (O43364 129-215) above, with Y22S counted along it
# Sequence of HOXA7 (Homo sapiens, UniProt P31268 116-202) (P31268 116-202): as the sequence (P31268 116-202 W177C) above, with C62W counted along it
# Sequence of HOXB9 (Homo sapiens, UniProt P17482 171-250, T197M) (P17482 171-250 T197M): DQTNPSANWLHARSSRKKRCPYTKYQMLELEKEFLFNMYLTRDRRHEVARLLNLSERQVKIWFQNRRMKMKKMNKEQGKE
# Sequence of HOXC9 (Homo sapiens, UniProt P31274 178-260) (P31274 178-260): as the sequence (P31274 178-260 R193K) above, with K16R counted along it
# Sequence of HOXA4 (Homo sapiens, UniProt Q00056 201-287, W262R) (Q00056 201-287 W262R): as the sequence (Q00056 201-287) above, with W62R counted along it
Sequence,binding signal [1],binding signal [2],binding signal [3],binding signal [4],binding signal [5],binding signal [6],binding signal [7],binding signal [8],binding signal [9],binding signal [10],binding signal [11],binding signal [12],binding signal [13],binding signal [14],binding signal [15],binding signal [16],binding signal [17],binding signal [18],binding signal [19],binding signal [20]
AATTAATA,"10.3 upbm affinity estimate (log intensity, higher = more binding, comparable within an allelic series)","10.8 upbm affinity estimate (log intensity, higher = more binding, comparable within an allelic series)","12.8 upbm affinity estimate (log intensity, higher = more binding, comparable within an allelic series)","12.3 upbm affinity estimate (log intensity, higher = more binding, comparable within an allelic series)","11.7 upbm affinity estimate (log intensity, higher = more binding, comparable within an allelic series)","12.2 upbm affinity estimate (log intensity, higher = more binding, comparable within an allelic series)","12.5 upbm affinity estimate (log intensity, higher = more binding, comparable within an allelic series)","12 upbm affinity estimate (log intensity, higher = more binding, comparable within an allelic series)","12.7 upbm affinity estimate (log intensity, higher = more binding, comparable within an allelic series)","12.7 upbm affinity estimate (log intensity, higher = more binding, comparable within an allelic series)","13.8 upbm affinity estimate (log intensity, higher = more binding, comparable within an allelic series)","12 upbm affinity estimate (log intensity, higher = more binding, comparable within an allelic series)","12.9 upbm affinity estimate (log intensity, higher = more binding, comparable within an allelic series)","11.8 upbm affinity estimate (log intensity, higher = more binding, comparable within an allelic series)","11.3 upbm affinity estimate (log intensity, higher = more binding, comparable within an allelic series)","11.2 upbm affinity estimate (log intensity, higher = more binding, comparable within an allelic series)","11.1 upbm affinity estimate (log intensity, higher = more binding, comparable within an allelic series)","8.99 upbm affinity estimate (log intensity, higher = more binding, comparable within an allelic series)","12.1 upbm affinity estimate (log intensity, higher = more binding, comparable within an allelic series)","12.1 upbm affinity estimate (log intensity, higher = more binding, comparable within an allelic series)"
GTAATTAA,"10.6 upbm affinity estimate (log intensity, higher = more binding, comparable within an allelic series)","10.9 upbm affinity estimate (log intensity, higher = more binding, comparable within an allelic series)","13.3 upbm affinity estimate (log intensity, higher = more binding, comparable within an allelic series)","13 upbm affinity estimate (log intensity, higher = more binding, comparable within an allelic series)","12.5 upbm affinity estimate (log intensity, higher = more binding, comparable within an allelic series)","12.7 upbm affinity estimate (log intensity, higher = more binding, comparable within an allelic series)","12.6 upbm affinity estimate (log intensity, higher = more binding, comparable within an allelic series)","12.6 upbm affinity estimate (log intensity, higher = more binding, comparable within an allelic series)","13.2 upbm affinity estimate (log intensity, higher = more binding, comparable within an allelic series)","13.2 upbm affinity estimate (log intensity, higher = more binding, comparable within an allelic series)","14.3 upbm affinity estimate (log intensity, higher = more binding, comparable within an allelic series)","12.9 upbm affinity estimate (log intensity, higher = more binding, comparable within an allelic series)","13.8 upbm affinity estimate (log intensity, higher = more binding, comparable within an allelic series)","12.4 upbm affinity estimate (log intensity, higher = more binding, comparable within an allelic series)","11.3 upbm affinity estimate (log intensity, higher = more binding, comparable within an allelic series)","11.2 upbm affinity estimate (log intensity, higher = more binding, comparable within an allelic series)","11.1 upbm affinity estimate (log intensity, higher = more binding, comparable within an allelic series)","9.01 upbm affinity estimate (log intensity, higher = more binding, comparable within an allelic series)","13.2 upbm affinity estimate (log intensity, higher = more binding, comparable within an allelic series)","12.9 upbm affinity estimate (log intensity, higher = more binding, comparable within an allelic series)"
ATAATTAC,"10.5 upbm affinity estimate (log intensity, higher = more binding, comparable within an allelic series)","10.9 upbm affinity estimate (log intensity, higher = more binding, comparable within an allelic series)","13 upbm affinity estimate (log intensity, higher = more binding, comparable within an allelic series)","12.5 upbm affinity estimate (log intensity, higher = more binding, comparable within an allelic series)","12.2 upbm affinity estimate (log intensity, higher = more binding, comparable within an allelic series)","12.4 upbm affinity estimate (log intensity, higher = more binding, comparable within an allelic series)","12.3 upbm affinity estimate (log intensity, higher = more binding, comparable within an allelic series)","12.1 upbm affinity estimate (log intensity, higher = more binding, comparable within an allelic series)","13 upbm affinity estimate (log intensity, higher = more binding, comparable within an allelic series)","12.9 upbm affinity estimate (log intensity, higher = more binding, comparable within an allelic series)","14.2 upbm affinity estimate (log intensity, higher = more binding, comparable within an allelic series)","12.4 upbm affinity estimate (log intensity, higher = more binding, comparable within an allelic series)","13.4 upbm affinity estimate (log intensity, higher = more binding, comparable within an allelic series)","11.9 upbm affinity estimate (log intensity, higher = more binding, comparable within an allelic series)","11.1 upbm affinity estimate (log intensity, higher = more binding, comparable within an allelic series)","11.2 upbm affinity estimate (log intensity, higher = more binding, comparable within an allelic series)","11.1 upbm affinity estimate (log intensity, higher = more binding, comparable within an allelic series)","9.02 upbm affinity estimate (log intensity, higher = more binding, comparable within an allelic series)","13.1 upbm affinity estimate (log intensity, higher = more binding, comparable within an allelic series)","12.6 upbm affinity estimate (log intensity, higher = more binding, comparable within an allelic series)"
ATAATTAT,"10.4 upbm affinity estimate (log intensity, higher = more binding, comparable within an allelic series)","10.9 upbm affinity estimate (log intensity, higher = more binding, comparable within an allelic series)","12.9 upbm affinity estimate (log intensity, higher = more binding, comparable within an allelic series)","12.3 upbm affinity estimate (log intensity, higher = more binding, comparable within an allelic series)","12 upbm affinity estimate (log intensity, higher = more binding, comparable within an allelic series)","12.3 upbm affinity estimate (log intensity, higher = more binding, comparable within an allelic series)","12.4 upbm affinity estimate (log intensity, higher = more binding, comparable within an allelic series)","12 upbm affinity estimate (log intensity, higher = more binding, comparable within an allelic series)","12.9 upbm affinity estimate (log intensity, higher = more binding, comparable within an allelic series)","12.8 upbm affinity estimate (log intensity, higher = more binding, comparable within an allelic series)","14.3 upbm affinity estimate (log intensity, higher = more binding, comparable within an allelic series)","12.1 upbm affinity estimate (log intensity, higher = more binding, comparable within an allelic series)","13.2 upbm affinity estimate (log intensity, higher = more binding, comparable within an allelic series)","11.7 upbm affinity estimate (log intensity, higher = more binding, comparable within an allelic series)","11.2 upbm affinity estimate (log intensity, higher = more binding, comparable within an allelic series)","11.3 upbm affinity estimate (log intensity, higher = more binding, comparable within an allelic series)","10.9 upbm affinity estimate (log intensity, higher = more binding, comparable within an allelic series)","9.06 upbm affinity estimate (log intensity, higher = more binding, comparable within an allelic series)","13.1 upbm affinity estimate (log intensity, higher = more binding, comparable within an allelic series)","12.4 upbm affinity estimate (log intensity, higher = more binding, comparable within an allelic series)"
GATAATTA,"10.5 upbm affinity estimate (log intensity, higher = more binding, comparable within an allelic series)","11 upbm affinity estimate (log intensity, higher = more binding, comparable within an allelic series)","12.9 upbm affinity estimate (log intensity, higher = more binding, comparable within an allelic series)","12.8 upbm affinity estimate (log intensity, higher = more binding, comparable within an allelic series)","12.2 upbm affinity estimate (log intensity, higher = more binding, comparable within an allelic series)","12.2 upbm affinity estimate (log intensity, higher = more binding, comparable within an allelic series)","12.6 upbm affinity estimate (log intensity, higher = more binding, comparable within an allelic series)","11.9 upbm affinity estimate (log intensity, higher = more binding, comparable within an allelic series)","12.8 upbm affinity estimate (log intensity, higher = more binding, comparable within an allelic series)","12.8 upbm affinity estimate (log intensity, higher = more binding, comparable within an allelic series)","14.3 upbm affinity estimate (log intensity, higher = more binding, comparable within an allelic series)","12.2 upbm affinity estimate (log intensity, higher = more binding, comparable within an allelic series)","13.7 upbm affinity estimate (log intensity, higher = more binding, comparable within an allelic series)","11.8 upbm affinity estimate (log intensity, higher = more binding, comparable within an allelic series)","11.1 upbm affinity estimate (log intensity, higher = more binding, comparable within an allelic series)","11.2 upbm affinity estimate (log intensity, higher = more binding, comparable within an allelic series)","10.9 upbm affinity estimate (log intensity, higher = more binding, comparable within an allelic series)","9.01 upbm affinity estimate (log intensity, higher = more binding, comparable within an allelic series)","13.2 upbm affinity estimate (log intensity, higher = more binding, comparable within an allelic series)","12.5 upbm affinity estimate (log intensity, higher = more binding, comparable within an allelic series)"
GGTAATTA,"10.6 upbm affinity estimate (log intensity, higher = more binding, comparable within an allelic series)","10.9 upbm affinity estimate (log intensity, higher = more binding, comparable within an allelic series)","13.2 upbm affinity estimate (log intensity, higher = more binding, comparable within an allelic series)","13.2 upbm affinity estimate (log intensity, higher = more binding, comparable within an allelic series)","12.6 upbm affinity estimate (log intensity, higher = more binding, comparable within an allelic series)","12.5 upbm affinity estimate (log intensity, higher = more binding, comparable within an allelic series)","12.5 upbm affinity estimate (log intensity, higher = more binding, comparable within an allelic series)","12.3 upbm affinity estimate (log intensity, higher = more binding, comparable within an allelic series)","13.1 upbm affinity estimate (log intensity, higher = more binding, comparable within an allelic series)","13.1 upbm affinity estimate (log intensity, higher = more binding, comparable within an allelic series)","14.3 upbm affinity estimate (log intensity, higher = more binding, comparable within an allelic series)","12.7 upbm affinity estimate (log intensity, higher = more binding, comparable within an allelic series)","14.1 upbm affinity estimate (log intensity, higher = more binding, comparable within an allelic series)","12.2 upbm affinity estimate (log intensity, higher = more binding, comparable within an allelic series)","11 upbm affinity estimate (log intensity, higher = more binding, comparable within an allelic series)","11.1 upbm affinity estimate (log intensity, higher = more binding, comparable within an allelic series)","11 upbm affinity estimate (log intensity, higher = more binding, comparable within an allelic series)","9.03 upbm affinity estimate (log intensity, higher = more binding, comparable within an allelic series)","13.4 upbm affinity estimate (log intensity, higher = more binding, comparable within an allelic series)","12.9 upbm affinity estimate (log intensity, higher = more binding, comparable within an allelic series)"
